These results are taken from PubChem BioAssay (NCI).

Among the test systems are SR leukemia; OVCAR-5 ovarian; OVCAR-4 ovarian; SK-OV-3 ovarian; IGROV1 ovarian; OVCAR-3 ovarian; HS 578T breast; NCI/ADR-RES ovarian; OVCAR-8 ovarian.
Common to all, as to test: NCI-60 one-dose screen, 48 h (100 = growth as untreated, 0 = no growth, -100 = all killed)
Conditions in all cases: 10 µM unless noted

This is part of a sample that, as a whole, favours compounds with a hit. Of some 83,000 tested, about 20% had one in any assay.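 The test compound was applied at a single concentration to cells in 96-well plates for 48 hours, and percent growth was recorded.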 A number with no mark means an inactive call. Active and inactive are the calls of the source. The calls were made as follows: active = growth percent below 10; inactive = the rest.

Turning to `CCO/C=N/C1=C(C#N)C(c2ccc(Cl)cc2)c2sc3c(F)cccc3c2O1` (configuration not stated), the growth in the assay with SR leukemia was 36.8%; with OVCAR-5 ovarian it was 89.2%; in the assay on OVCAR-4 ovarian it was 77.6%; with SK-OV-3 ovarian, 81.9%; in the assay on IGROV1 ovarian, 60.7%; with OVCAR-3 ovarian, 25.3%. For the same molecule, the growth with HS 578T breast was 55.6%; in the assay with NCI/ADR-RES ovarian, 39.6%.
With `S=c1sc2c(Cl)nc(-c3cccnc3)nc2n1-c1ccccc1`, the growth in the assay on SR leukemia is -27.2% (active); with OVCAR-8 ovarian it was 18%; in the assay with OVCAR-5 ovarian, 125%; with OVCAR-4 ovarian, 70.6%; in the assay with SK-OV-3 ovarian, 87.9%; in the assay on IGROV1 ovarian, -60.2% (active). The values for the growth in the assay on OVCAR-3 ovarian, in the assay with HS 578T breast and with NCI/ADR-RES ovarian were 52.2%, 55.9% and 60.2%, respectively.
With `O=c1[nH]c(Cc2nc3ccccc3s2)nc2cc(Br)ccc12`, the growth in the assay on SR leukemia is 75.4%; with OVCAR-8 ovarian it was 70.8%; with OVCAR-5 ovarian, 66.5%; in the assay with OVCAR-4 ovarian it was 92.4%; in the assay with SK-OV-3 ovarian, 78.8%; with IGROV1 ovarian it was 73.9%. Further, the growth was 86.4% with OVCAR-3 ovarian, 84.2% with HS 578T breast and 72.8% with NCI/ADR-RES ovarian.
For the molecule `Cc1cccc(CNc2c3ccccc3nc3ccccc23)c1`, the growth in the assay on SR leukemia is -2.88% (active); in the assay on OVCAR-8 ovarian, 20.3%; with OVCAR-5 ovarian, 35.8%; in the assay on OVCAR-4 ovarian, 27.9%; in the assay on SK-OV-3 ovarian, 45.3%; in the assay with IGROV1 ovarian, 19.5%. Further, the growth in the assay with OVCAR-3 ovarian is 30.8%; in the assay with HS 578T breast, 30.3%; with NCI/ADR-RES ovarian it was 25.7%.
On to `CNC(=O)c1[nH]cc(-c2ccc(OC)cc2)c1-c1cc(OC)c2c(c1OC)OCO2`, for which the growth in the assay on SR leukemia is 102%; in the assay on OVCAR-8 ovarian it was 98.7%; with OVCAR-5 ovarian, 95.8%; in the assay with OVCAR-4 ovarian, 96.4%; in the assay on SK-OV-3 ovarian, 99.9%; with IGROV1 ovarian it was 87.4%. In addition, the growth was 100% in the assay with OVCAR-3 ovarian, 115% in the assay with HS 578T breast and 95.8% in the assay with NCI/ADR-RES ovarian.
Turning to `O=C(COc1ccc(-c2nc3cc(Cl)c(Cl)cc3[nH]2)cc1)N=Nc1c(O)[nH]c2ccc(Cl)cc12`, the growth is 31.1% in the assay with SR leukemia; 37% in the assay with OVCAR-8 ovarian; 95.6% in the assay with OVCAR-5 ovarian; 64.2% with OVCAR-4 ovarian; 84.5% in the assay with SK-OV-3 ovarian; 79.9% in the assay with IGROV1 ovarian. Also, the growth in the assay on OVCAR-3 ovarian was 75.1%; in the assay on HS 578T breast, 67.5%; in the assay with NCI/ADR-RES ovarian, 95.8%.
Consider `O=c1[nH]c(-c2ccccc2)nc2sc3cc(O)ccc3c12`, for which the growth with SR leukemia is 54.2%; in the assay with OVCAR-8 ovarian, 100%; in the assay with OVCAR-5 ovarian it was 115%; in the assay with OVCAR-4 ovarian it was 80%; in the assay on SK-OV-3 ovarian it was 97.9%; in the assay with IGROV1 ovarian it was 74.1%. Further, the growth is 93.4% in the assay on OVCAR-3 ovarian, 89% in the assay on HS 578T breast and 95.5% in the assay with NCI/ADR-RES ovarian.
For the molecule `CC1=NC2=Nn3c(c4cnn(-c5ccccc5)c4n/c3=N\N)NN2C(c2ccccc2)=C1`, the growth is 99.6% in the assay on SR leukemia; 90% in the assay on OVCAR-5 ovarian; 94.7% in the assay with OVCAR-4 ovarian; 98% in the assay on SK-OV-3 ovarian; 61.8% in the assay on IGROV1 ovarian; 90.2% with OVCAR-3 ovarian. The growth with HS 578T breast was 80.5%; with NCI/ADR-RES ovarian, 97.5%.
`COc1ccc(/C=C/C(=O)c2ccc(Nc3ccnc4cc(Cl)ccc34)cc2)cc1`: the growth was -72.4% (active) with SR leukemia; 97.9% with OVCAR-8 ovarian; 89.2% with OVCAR-5 ovarian; 96.6% with OVCAR-4 ovarian; 111% in the assay with SK-OV-3 ovarian; 93.7% with IGROV1 ovarian. The growth with OVCAR-3 ovarian is 118%; with HS 578T breast, 106%; in the assay with NCI/ADR-RES ovarian, 83.6%.
As to `COC1=CC(c2ccc[nH]2)=N/C1=C\c1[nH]c(C)c(C)c1CCC(=O)OCc1ccccc1`, the growth was -47.1% (active) in the assay on SR leukemia; -11.3% (active) in the assay on OVCAR-8 ovarian; 7.87% (active) in the assay on OVCAR-5 ovarian; 9.61% (active) in the assay on OVCAR-4 ovarian; 29.5% with SK-OV-3 ovarian; 0.242% (active) in the assay with IGROV1 ovarian. Further, the growth in the assay with OVCAR-3 ovarian is -73.8% (active); with HS 578T breast, -9.2% (active); in the assay on NCI/ADR-RES ovarian, -0.591% (active).
In the case of `CCOc1ccccc1Cn1ccnc1CCc1c(Cl)c(O)cc(O)c1C(=O)OC`, the growth with SR leukemia is 91.5%; in the assay on OVCAR-8 ovarian, 97.7%; in the assay on OVCAR-5 ovarian it was 95.8%; with OVCAR-4 ovarian it was 114%; in the assay with SK-OV-3 ovarian, 91.9%; in the assay on IGROV1 ovarian it was 94.8%. In addition, the values for the growth with OVCAR-3 ovarian, in the assay on HS 578T breast and in the assay on NCI/ADR-RES ovarian were 106%, 107% and 93.5%, respectively.
As to `Cc1ccc(CNc2ccc3nc(CCC4CCCCC4)[nH]c3c2)cc1`, the growth in the assay with SR leukemia is 12.8%; with OVCAR-8 ovarian, 56.4%; with OVCAR-5 ovarian, 57.8%; with OVCAR-4 ovarian it was 11%; in the assay on SK-OV-3 ovarian, 60.3%; in the assay with IGROV1 ovarian it was 25.6%. In addition, the growth in the assay with OVCAR-3 ovarian was 28.6%; with HS 578T breast, 55.7%; with NCI/ADR-RES ovarian, 40.4%.
Turning to `Cc1ccc(C(=O)c2ccc(CC(=O)N/N=C/c3ccccc3O)n2C)cc1`, the growth in the assay with SR leukemia was 56.2%; with OVCAR-5 ovarian, 92%; in the assay on OVCAR-4 ovarian it was 60.2%; with SK-OV-3 ovarian, 90.4%; with IGROV1 ovarian it was 80.9%; in the assay on OVCAR-3 ovarian it was 80.3%. For the same molecule, the growth was 104% in the assay on HS 578T breast and 69.4% in the assay on NCI/ADR-RES ovarian.
With `Cc1ccc(C)n1-c1ccccc1-n1c(C)ccc1C`, the growth with SR leukemia is 93.2%; in the assay on OVCAR-8 ovarian, 102%; with OVCAR-5 ovarian, 118%; with OVCAR-4 ovarian, 105%; in the assay with SK-OV-3 ovarian, 109%; with IGROV1 ovarian, 92.9%. The growth in the assay on OVCAR-3 ovarian was 120%; in the assay with HS 578T breast, 117%; in the assay with NCI/ADR-RES ovarian it was 116%.
For `Cc1nc2sc(C(=O)Nc3cccc(Br)c3)c(N)c2cc1C(O)c1ccccc1` (configuration not stated), the growth in the assay with SR leukemia is 13.4%; in the assay on OVCAR-8 ovarian it was 20.8%; in the assay with OVCAR-5 ovarian, 57%; in the assay with OVCAR-4 ovarian, 70.5%; with SK-OV-3 ovarian, 35.6%; in the assay on IGROV1 ovarian, 32.1%. Also, the growth was 8.16% (active) in the assay with OVCAR-3 ovarian, 21% in the assay on HS 578T breast and 11.7% in the assay on NCI/ADR-RES ovarian.
For the molecule `C=C1C(=O)O[C@H]2[C@H]1CC/C(COC(=O)c1cc3ccccc3s1)=C\CC[C@@]1(C)O[C@@H]21`, the growth is -1.95% (active) in the assay on SR leukemia; -57.3% (active) in the assay with OVCAR-5 ovarian; -62% (active) in the assay on OVCAR-4 ovarian; 85.3% in the assay on SK-OV-3 ovarian; -66% (active) in the assay on IGROV1 ovarian; -69% (active) in the assay with OVCAR-3 ovarian. Also, the values for the growth with HS 578T breast and in the assay with NCI/ADR-RES ovarian were -17.7% (active) and 1.73% (active), respectively.
Turning to `O=C(/C=C(/C=C/c1ccc2[nH]ccc2c1)OB(F)F)/C=C/c1ccc2[nH]ccc2c1`, the growth with SR leukemia was 2.78% (active); in the assay with OVCAR-8 ovarian, -29.9% (active); with OVCAR-5 ovarian it was 15.4%; with OVCAR-4 ovarian, 2.28% (active); in the assay on SK-OV-3 ovarian it was 13.6%; in the assay on IGROV1 ovarian it was 5.09% (active). Further, the results for the growth with OVCAR-3 ovarian, with HS 578T breast and in the assay with NCI/ADR-RES ovarian were -16.2% (active), 31.4% and 14.3%, respectively.
For `O=C(c1ccccc1)c1ccc(C2CCCCC2)cc1`, the growth is 107% with SR leukemia; 97.8% in the assay on OVCAR-8 ovarian; 95.4% in the assay with OVCAR-5 ovarian; 95.2% in the assay on OVCAR-4 ovarian; 91.6% in the assay with SK-OV-3 ovarian; 100% with IGROV1 ovarian. In addition, the growth in the assay on OVCAR-3 ovarian is 98.7%; with HS 578T breast, 103%; in the assay on NCI/ADR-RES ovarian it was 99.7%.
For `COc1cc2c(c(OC)c1OC)CCC(c1cccc(C(=O)Nc3cccc(Cl)c3)c1)O2` (configuration not stated), the growth is 30.5% in the assay on SR leukemia; 75.1% with OVCAR-8 ovarian; 75.3% in the assay on OVCAR-5 ovarian; 70.3% in the assay with OVCAR-4 ovarian; 64.9% in the assay on SK-OV-3 ovarian; 63.8% with IGROV1 ovarian. Also, the growth was 85.3% in the assay on OVCAR-3 ovarian, 80.2% with HS 578T breast and 83.8% with NCI/ADR-RES ovarian.
